Assay outcomes (PubChem)
The list is not random: actives were taken first. Their share in the collection is about 9.4%.
Pf growth 48h = inhibits P. falciparum growth in the first generation, 48 h; P. falciparum luciferase growth in erythrocytes, 48 h; Potency, µM (series often up to 28.7 µM), without a hit: top-dose activity change, negative = inhibition, actives largely listed as inhibitors; actives 5.9% (n = 310,000); note: % is set by controls: 0 for no effect and ±100 for the full control effect
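Erythrocytes infected with P. falciparum carrying an integrated firefly luciferase reporter (2% hematocrit, 0.1% parasitemia final) were exposed to compounds in RPMI 1640 with 0.5% Albumax at 37 C, 5% CO2. Growth inhibition was scored as reduced luminescence.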
Pf growth 96h = inhibits malaria parasite growth, 96 h; P. falciparum luciferase reporter growth, 96 h; Potency, µM (highest dose often 28.7 µM), for inactives: at the top dose activity change, negative = inhibition, most hits filed as inhibitors; actives 6.9% (n = 320,000); AID 504834; note: % is set by controls: 0 for no effect and ±100 for the full control effect
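Compounds incubated with erythrocytes infected by luciferase-expressing P. falciparum (2% hematocrit, 0.05% parasitemia final) for 96 hours, 37 C in 5% CO2. Growth inhibition scored as decreased luciferase luminescence.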
SARS PLP yeast = blocks SARS-CoV papain-like protease in a yeast assay; S. cerevisiae expressing SARS-CoV PLpro, growth rescue; Potency, µM (highest dose often 32.9 µM), for the others: at the highest dose activity, positive = growth rescue, actives largely listed as activators; actives 0.19% (n = 330,000); calls by dose curve; note: 0% is about no effect; nearly all actives have a fitted effect of over 55% in size
AMA1-RON2 inh = disrupts binding of P. falciparum AMA1 to RON2; AlphaScreen AMA1-biotinylated RON2 peptide binding; Potency, µM (doses to about 58.2 µM), without a hit: top-dose activity change, negative = inhibition, usual class: inhibitors; actives 0.2% (n = 360,000);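 note: 0% = vehicle wells and -100% = peptide control; nearly all actives have a fitted effect of over 45% in size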
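AMA1 (3D7) with his tag at 25 nM final met compounds first, then biotinylated RON2 peptide at 25 nM; detection used donor plus acceptor beads, 10 µg/mL apiece, read by AlphaScreen after 30 min at room temperature.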
* marks the source's active call; other numbers are inactive results; ? = inconclusive; . = not tested or not shown; [ ] = remark or other dose. Unless noted, calls come from the whole dose curve; as a rule, active = well fitted curve in the direction sought with a large enough effect; inconclusive = small, poorly fitted or top-dose-only effect, or another doubt; inactive = no such curve, though single readings can be large; an effect the other way counts as inactive or inconclusive. Potency is the fitted concentration of half-maximal effect.

SMILES	Pf growth 48h	Pf growth 96h	SARS PLP yeast	AMA1-RON2 inh
CCn1c(O)c(C=NCc2cccs2)c(=O)n(CC)c1=S	.	5.4%	-10.1%	13.2%
CCCCn1c(C)cc2c(c1=O)[C@H]1O[C@](CCCC)(Cc3cc(OC)c(OC)cc31)O2	-2.2%[5.75 µM]	?	-8.7%[6.58 µM]	.
CC1C/C(=C\c2cccnc2)C(=O)/C(=C/c2cccnc2)C1 (stereo not drawn)	3.7µM*	44.4%	-81.8%	-3.2%
CCN(CC)S(=O)(=O)c1ccc(N2CCOCC2)c(NC(=O)c2ccc3c(c2)OCCO3)c1	?	?	-8.9%	-5.0%
Cc1cccc([C@H](NC(=O)OC(C)(C)C)C(=O)OC(C)(C)C)c1	-7.9%	?	3.3%	11.4%
CC[n+]1c(/C=C/C=C/c2ccc(N(C)C)cc2)sc2ccccc21	-10.6%	4.6%	-6.8%	17.8µM*
CCOC(=O)c1sc2nc(CSc3ccccc3)nc(N3CCC(C(N)=O)CC3)c2c1C	3.29µM*	4.15µM*	-4.9%	-4.3%
C[C@]12CCC3C(CC[C@H]4C[C@@H](O)CC[C@]34C)C1C[C@@H](O)C2=O (stereo partly drawn)	.	.	-2.9%	-1.0%
Cc1nc(-c2c(C(F)(F)F)noc2-c2ccc(O)cc2O)cs1	30.5%	?	-1.8%	-17.6%
Cc1ccc(Cl)cc1NC(=S)N(Cc1cccnc1)Cc1ccccc1Cl	13.1µM*	20.2%	-14.2%	14.5%
Cc1ccc(C)c(OCC(=O)Nc2ccc(N3CCOCC3)cc2N2CCOCC2)c1	?	?	4.7%	-25.1%
CC(Sc1nnc(-c2ccco2)o1)C(=O)NCCC1=CCCCC1 (stereo not drawn)	?	?	-0.1%	-9.3%
Cc1c(C(=O)Nc2ccccn2)oc2c(Cl)cccc12	33.9%	41.9%	-19.8%	-4.0%
COc1ccc(/C=C/S(=O)(=O)NCc2ccccc2)cc1OC	11.7µM*	38.7%	-2.1%	3.2%
CC(C)CN(CCNC(=O)CN1C(=O)COc2ccc(S(=O)(=O)N3CCC(C)CC3)cc21)CC(C)C	?	11.7µM*	4.3%	18.3%
CC(NS(=O)(=O)c1ccc2c(c1)CC(=O)N2C)c1ccccc1 (stereo not drawn)	-10.7%	?	-0.9%	-18.8%
O=C(CN1C(=O)CSc2ccc(S(=O)(=O)N3CCCCC3)cc21)NCc1cccnc1	?	2.33µM*	?	-1.5%
O=[N+]([O-])c1cc(C(F)(F)F)cc([N+](=O)[O-])c1NCCCNc1ccc([N+](=O)[O-])c2cccnc12	?	4.15µM*	3.4%	?
CCc1ccccc1N1CCN(S(=O)(=O)c2cc(OC)ccc2OC)CC1	-12.2%	10.4µM*	-5.1%	-2.4%
CCOc1ccc(-c2cc(N3C(=O)Nc4ccccc4N3O)on2)cc1	36.5%	?	-1.3%	-5.3%
COc1cc(/C=C/C(=O)OCC(=O)NC(=O)NC(C)C)ccc1OCC#N	8.2%	-15.6%	18.4%	-2.0%
CCOC(=O)c1cc(-c2csc(N/N=C/c3ccccc3Cl)n2)on1	?	2.62µM*	0.5%	20.6%
CCC(C)n1c(=O)c(C(=O)Nc2ccccc2S(N)(=O)=O)c(O)c2ccccc21 (stereo not drawn)	1.7%	9.28µM*	1.5%	84.6%
COCCN(CCOC)C(=O)C1CCN(c2ccc(S(=O)(=O)N3CCOCC3)cc2[N+](=O)[O-])CC1	?	?	2.4%	87.6%
COc1ccc(CNCC(O)(c2ccccc2)c2ccc(F)cc2)cc1 (stereo not drawn)	5.22µM*	?	-1.0%	19.1%
SMILES	Pf growth 48h	Pf growth 96h	SARS PLP yeast	AMA1-RON2 inh
CC1CCN(S(=O)(=O)c2ccc3c(c2)N(CC(=O)NCc2cccnc2)C(=O)CS3)CC1	-19.1%	102.1%	-7.1%	0.7%
COc1ccc(C(=O)N2CCc3cc(OC)c(OC)cc3C2c2ccc(OC)c(OC)c2)cc1OC (stereo not drawn)	13.1µM*	6.57µM*	1.4%	-4.9%
CCN(CC)C(=O)CSc1nc2cc(OC)c(OC)cc2c(=O)n1Cc1ccc(Cl)cc1	11.7µM*	?	-5.5%	-6.8%
CC(=O)N1CCC(=NNc2ncc(C(F)(F)F)cc2Cl)CC1	0.0%	51.1%	0.7%	59.6%
Cn1c(=S)[nH]c2[nH]c(=O)cnc2c1=O	17.5%	29.6%	1.7%	-10.7%
C=C(NC(=O)C(=C)NC(=O)c1csc(C2=NC3c4csc(n4)C4NC(=O)c5csc(n5)C(C(C)(O)C(C)O)NC(=O)C5CSC(=N5)/C(=C/C)NC(=O)C(C(C)O)NC(=O)c5csc(n5)C3(CC2)NC(=O)C(C)NC(=O)C(=C)NC(=O)C(=C)NC(=O)C(C(C)C)NC2C=Cc3c(C(C)O)cc(nc3C2O)C(=O)OC4C)n1)C(N)=O (stereo not drawn)	.	.	.	67.1%
